According to PubChem BioAssay:
Active and inactive are the calls of the source.

Assays:
[1] = tested on: Human papillomavirus type 1a protein E7 (residues 44-93); assay: HPV1a E7 fragment binders on microarrays, primary screen, biochemical, small-molecule microarray, residues 44-93, 635 nm fluorescence (AID 1108); conditions: small-molecule microarray binding, fluorescence 635 nm; higher = more signal;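 note: E7 fragment applied at 1 µg/mL in TBST for 1 h at 4 C; score combines spot fluorescence with its signal to noise ratio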
[2] = modulators of HCV replicon luciferase signal, primary screen, HCV replication inhibitor project, Huh7 cells, luciferase reporter (AID 1109); conditions: 48 h, higher = more signal;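 note: huh7 hepatoma cells harbouring a luciferase neomycin HCV replicon reporter; luciferase luminescence as measure of HCV replicon replication; test concentration not given here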
[3] = biological target: Left-right determination factor 2 (Homo sapiens) (UniProt O00292); assay: LEFTY2 binders on small-molecule microarrays, primary screen, biochemical, small-molecule microarray, 635 nm fluorescence scan (AID 1110); conditions: LEFTY2 binding, higher = more signal
[4] = biological target: Calmodulin-1 (Homo sapiens) (UniProt P0DP23); assay: CALM1 binders on microarrays, EGTA buffer, profiling panel, biochemical, small-molecule microarray, Cy5-labelled CALM1 (AID 1111); conditions: Cy5-CALM1 binding fluorescence, higher = more signal;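 note: labelled calmodulin applied in Tris saline Tween buffer holding calcium plus EGTA and DTT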
[5] = biological target: Calmodulin-1 (Homo sapiens) (UniProt P0DP23); assay: calcium-bound CALM1 binders on microarrays, profiling panel, artefact control for SMM control-protein annotation, biochemical, small-molecule microarray, Cy5-labelled CALM1, plus calcium (AID 1112); conditions: Cy5-CALM1 binding fluorescence, higher = more signal;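 note: score merges spot fluorescence with signal to noise from triplicate slides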
[6] = small-molecule microarray binders of probe aWnt5a, primary screen, biochemical, biotinylated probe, 635/667 nm fluorescence (AID 1113); conditions: higher = more signal;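 note: score merges 667 nm fluorescence intensity with signal-to-noise per printed feature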
[7] = small-molecule microarray binders of probe aShh, primary screen, biochemical, biotinylated probe, 635/667 nm fluorescence (AID 1114); conditions: higher = more signal;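 note: probe is biotin-labelled aShh protein from a stem cell growth factor screen; measures binding of labelled protein to compounds printed on the slide; score merges feature fluorescence at 667 nm with signal-to-noise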
[8] = small-molecule microarray binders of probe aNog, primary screen, biochemical, biotinylated probe, 635/667 nm fluorescence (AID 1115); conditions: higher = more signal;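 note: probe is biotinylated aNog protein used at 0.15 µg/mL for 1 h at 4 C; z-score combines 667 nm fluorescence of each spot with its signal to noise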
[9] = biological target: Torsin-1A-interacting protein 1 (Homo sapiens) (UniProt Q5JTV8); assay: LAP1 binders from COS7 cell lysate, primary screen, small-molecule microarray, 635/667 nm fluorescence (AID 1116); conditions: COS7-hLAP1 lysate binding, 635 nm fluorescence, higher = more signal
[10] = biological target: Alpha-bungarotoxin (Bungarus multicinctus) (UniProt P60615); assay: alpha-bungarotoxin binders on microarray, profiling panel, artefact control for SMM control protein annotation, biochemical, small-molecule microarray, Alexa647 label, 635/667 nm fluorescence (AID 1117); conditions: alpha-BTX-A647 binding fluorescence, higher = more signal
[11] = biological target: Albumin (Bos taurus) (UniProt P02769); assay: bovine serum albumin binders on microarray, profiling panel, artefact control for SMM control protein annotation, biochemical, small-molecule microarray, Alexa647 label, 635/667 nm fluorescence (AID 1118); conditions: BSA-A647 binding, fluorescence 635 nm, higher = more signal;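 note: score merges 667 nm emission intensity and signal-to-noise per printed compound spot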
[12] = small-molecule microarray binders of probe aXIP, primary screen, biochemical, NeuroSMM set, 635/667 nm fluorescence (AID 1119); conditions: higher = more signal, called active from +8 up or from −8 down;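 note: probe is the protein aXip251-270 applied at 1 µg/mL to compound-printed slides; binding of probe to printed compounds measured as 667 nm fluorescence plus signal to noise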
[13] = small-molecule binders of probe aNOTCH3, primary screen, biochemical, small-molecule microarray, 635/667 nm fluorescence (AID 1120); conditions: higher = more signal;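 note: probe is a biotin-tagged antibody raised against NOTCH3 rather than NOTCH3 protein; score merges spot fluorescence near 667 nm with spot signal to noise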
[14] = small-molecule binders of probe aNOTCH2, primary screen, biochemical, small-molecule microarray, 635/667 nm fluorescence (AID 1121); conditions: higher = more signal;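 note: score merges feature fluorescence read at 667 nm with its signal to noise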
[15] = biological target: Carbonic anhydrase 2 (Homo sapiens) (UniProt P00918); assay: CAII small-molecule binders, profiling panel, biochemical, small-molecule microarray, Alexa647-labelled CAII (AID 1122); conditions: CAII-A647 binding fluorescence, higher = more signal
[16] = COS7 lysate on small-molecule microarray, probe aHis, 635 nm (AID 1123); conditions: COS7 cell lysate, fluorescence, higher = more signal;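 note: z-score combines 667nm fluorescence intensity with signal-to-noise per printed compound spot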
[17] = compound binding in COS7 lysate, probe aLAP1, primary screen, cell lysate, small-molecule microarray (AID 1124); conditions: probe aLAP1, fluorescence, higher = more signal;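 note: lysate comes from COS7 cells expressing LAP1 and is applied at 0.3 µg/mL; score merges spot fluorescence near 667 nm with signal-to-noise over triplicate slides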
[18] = tested on: Sam68 (KHDRBS1); assay: Sam68 small-molecule binders, primary screen, biochemical, small-molecule microarray, 635 nm fluorescence (AID 1125); conditions: small-molecule microarray binding, higher = more signal;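 note: score merges 667 nm channel intensity with signal to noise over triplicate slides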
[19] = tested on: Chordin-like protein 2 (CHRDL2); assay: CHRDL2 small-molecule binders, primary screen, biochemical, small-molecule microarray, 635 nm fluorescence (AID 1126); conditions: small-molecule microarray binding, fluorescence 635 nm; higher = more signal;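 note: printed compound slides probed with Chrdl2 protein at 4 µg/mL for 1 h at 4 C; score merges 667 nm emission intensity with signal to noise over three replicate slides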
[20] = biological target: Concanavalin-A (Canavalia ensiformis) (UniProt P02866); assay: ConA small-molecule binders, primary screen, artefact control for SMM control protein annotation, biochemical, small-molecule microarray, Alexa647 label, 635 nm (AID 1127); conditions: ConA-A647 binding fluorescence, higher = more signal;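 note: z combines 667 nm emission intensity with signal-to-noise across three replicate slides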
Concanavalin-A (Canavalia ensiformis), sequence (P02866 whole entry, looked up): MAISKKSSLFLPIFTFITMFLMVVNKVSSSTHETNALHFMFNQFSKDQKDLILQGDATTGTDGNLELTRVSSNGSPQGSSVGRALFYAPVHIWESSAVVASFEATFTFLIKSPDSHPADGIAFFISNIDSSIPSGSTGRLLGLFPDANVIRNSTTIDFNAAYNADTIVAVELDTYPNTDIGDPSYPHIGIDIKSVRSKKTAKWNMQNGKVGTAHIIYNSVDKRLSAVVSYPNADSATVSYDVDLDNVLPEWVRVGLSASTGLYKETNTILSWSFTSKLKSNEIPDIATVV

Torsin-1A-interacting protein 1 (Homo sapiens), sequence (Q5JTV8 whole entry, looked up): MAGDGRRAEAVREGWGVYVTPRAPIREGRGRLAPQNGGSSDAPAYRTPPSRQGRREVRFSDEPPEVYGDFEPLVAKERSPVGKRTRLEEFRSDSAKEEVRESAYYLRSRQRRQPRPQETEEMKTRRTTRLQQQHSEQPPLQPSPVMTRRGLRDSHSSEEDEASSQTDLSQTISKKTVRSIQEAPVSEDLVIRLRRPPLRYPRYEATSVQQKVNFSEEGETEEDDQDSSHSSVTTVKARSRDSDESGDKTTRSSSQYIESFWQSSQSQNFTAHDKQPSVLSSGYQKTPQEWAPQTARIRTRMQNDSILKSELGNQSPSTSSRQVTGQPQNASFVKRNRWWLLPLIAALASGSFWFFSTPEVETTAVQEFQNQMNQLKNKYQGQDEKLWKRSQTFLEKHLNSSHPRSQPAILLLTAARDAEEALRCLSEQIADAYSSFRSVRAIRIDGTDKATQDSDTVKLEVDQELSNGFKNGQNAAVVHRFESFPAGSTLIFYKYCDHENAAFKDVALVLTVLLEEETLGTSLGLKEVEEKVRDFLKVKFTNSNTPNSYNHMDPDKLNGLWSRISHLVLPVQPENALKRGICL
Albumin (Bos taurus), sequence (P02769 whole entry, looked up): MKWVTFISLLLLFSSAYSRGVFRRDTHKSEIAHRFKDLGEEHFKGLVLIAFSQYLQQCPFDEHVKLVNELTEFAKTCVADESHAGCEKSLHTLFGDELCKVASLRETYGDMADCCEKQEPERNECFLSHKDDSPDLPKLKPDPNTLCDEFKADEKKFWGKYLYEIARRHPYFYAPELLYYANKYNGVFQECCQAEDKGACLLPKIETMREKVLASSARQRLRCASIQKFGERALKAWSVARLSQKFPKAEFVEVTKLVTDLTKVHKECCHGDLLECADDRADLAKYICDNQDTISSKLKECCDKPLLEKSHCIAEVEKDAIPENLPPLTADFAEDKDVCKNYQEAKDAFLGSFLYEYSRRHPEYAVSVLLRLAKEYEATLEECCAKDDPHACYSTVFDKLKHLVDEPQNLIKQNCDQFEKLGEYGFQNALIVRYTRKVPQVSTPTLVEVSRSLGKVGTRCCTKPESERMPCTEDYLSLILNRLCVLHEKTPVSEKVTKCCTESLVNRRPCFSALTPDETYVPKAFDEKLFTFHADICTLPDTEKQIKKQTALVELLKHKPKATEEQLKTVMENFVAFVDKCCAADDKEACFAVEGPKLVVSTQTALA
Left-right determination factor 2 (Homo sapiens), sequence (O00292 whole entry, looked up): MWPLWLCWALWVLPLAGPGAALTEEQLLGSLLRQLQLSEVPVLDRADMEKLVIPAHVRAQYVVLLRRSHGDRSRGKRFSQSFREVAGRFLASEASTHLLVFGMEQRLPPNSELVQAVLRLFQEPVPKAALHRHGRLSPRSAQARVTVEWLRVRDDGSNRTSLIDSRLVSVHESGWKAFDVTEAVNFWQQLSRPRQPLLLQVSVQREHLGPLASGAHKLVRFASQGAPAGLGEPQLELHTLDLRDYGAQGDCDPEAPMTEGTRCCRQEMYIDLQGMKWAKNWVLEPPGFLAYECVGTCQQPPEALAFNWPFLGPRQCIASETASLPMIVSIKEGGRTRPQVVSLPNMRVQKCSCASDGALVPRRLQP
Alpha-bungarotoxin (Bungarus multicinctus), sequence (P60615 whole entry, looked up): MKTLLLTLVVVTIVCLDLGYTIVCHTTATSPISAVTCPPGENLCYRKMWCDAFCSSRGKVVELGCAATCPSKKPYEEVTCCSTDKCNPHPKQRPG

| SMILES | composite z-score [1] | z-score [2] | composite z-score [3] | composite z-score [4] | composite z-score [5] | composite z-score [6] | composite z-score [7] | composite z-score [8] | composite z-score [9] | composite z-score [10] | composite z-score [11] | composite Z-score [12] | composite z-score [13] | composite z-score [14] | composite z-score [15] | composite z-score [16] | composite z-score [17] | composite z-score [18] | composite z-score [19] | composite z-score [20] |
| --- | --- | --- | --- | --- | --- | --- | --- | --- | --- | --- | --- | --- | --- | --- | --- | --- | --- | --- | --- | --- |
| CCOC(=O)CCN1C(=O)[C@H]2[C@H]3[C@H](O)[C@H](O)CC(=NOCc4ccccc4)[C@H]3CC[C@H]2C1=O | -0.207 | 0.676 | 0.389 | -0.205 | -0.329 | -0.174 | -0.0977 | -0.0312 | 0.0908 | 0.857 | -0.271 | 0.119 (inactive) | 0.191 | -0.0467 | -0.19 | 0.343 | -0.27 | 0.152 | 0.578 | -0.477 |
| CO[C@H]1COC(=O)CC=C[C@H](C)[C@@H](OC)COC(=O)[C@H](C)COC(=O)CC=C[C@@H]1C | -0.61 | 0.507 | 1.33 | -0.774 | -1.62 | -0.154 | -0.439 | -0.303 | -0.396 | -0.876 | -1.2 | 0.559 (inactive) | 0.0306 | -0.133 | -0.425 | -0.552 | 0.975 | -0.106 | 1.43 | -0.55 |
| Cc1cc2c(nc1C)CCCCN2CC(C)ON=C1[C@H]2CCn3c(=O)n(-c4ccccc4)c(=O)n3[C@H]2[C@H](O)[C@@H]2O[C@H]12 (stereo not given in full) | -0.0964 | -4.63 | 0.769 | -0.895 | -1.2 | 0.0839 | 0.258 | 0.0531 | 0.369 | 0.473 | 0.762 | -0.343 (inactive) | 0.0562 | -0.117 | 0.435 | 0.812 | 0.0072 | 0.573 | 0.373 | -0.765 |
| COC(=O)[C@@H]1CC[C@H](C)[C@@H](c2ccc(C)cc2)N1C(=O)c1ccc(C=NO[C@H](C)c2cn([C@@H]3COC[C@H]3O)nn2)cc1 | 1.33 | -1.06 | 0.635 | 0.0264 | -0.361 | -0.152 | 0.0141 | -0.0065 | 0.581 | -0.0105 | 0.56 | -0.359 (inactive) | -0.125 | -0.117 | 0.311 | 0.81 | -0.0293 | 1.21 | 0.389 | 0.581 |
| Cn1c(=O)n2n(c1=O)[C@H]1[C@H](O)[C@@H]3O[C@@H]3C(=NOCc3ccccc3)[C@H]1CC2 | 0.729 | -1.28 | -0.0238 | -0.17 | 0.33 | -0.232 | -0.0339 | -0.0524 | -0.0588 | 0.0868 | 0.0494 | -0.054 (inactive) | -0.112 | -0.14 | 0.487 | 0.444 | -0.0493 | 0.557 | -0.37 | -0.136 |
| CO[C@@H]1COC(=O)[C@@H](C)COC(=O)[C@@H](C)NC(=O)CC=C[C@@H]1C | -1.03 | -2 | 1.51 | -0.99 | -2.06 | -0.2 | -0.13 | 0.0629 | 0.638 | -0.553 | -0.647 | -0.377 (inactive) | -0.16 | -0.208 | -0.425 | -0.566 | 0.262 | 0.0411 | 1.6 | -0.988 |
| COC(=O)[C@@H]1CC[C@H](C)[C@@H](c2ccc(C)cc2)N1C(=O)c1ccc(C=NO[C@H](C)c2cn([C@H](CO)Cc3ccccc3)nn2)cc1 | 0.671 | -2.17 | 0.776 | 3.17 | -0.139 | -0.124 | 0.191 | -0.0318 | 0.462 | 0.0997 | 0.279 | 0.402 (inactive) | 0.217 | 0.111 | 0.233 | -0.141 | 0.452 | 1.02 | 0.684 | 0.653 |
| CCC(=O)[C@@]1(O)C(=O)N2C(=C3C(=O)OCC[C@@H]31)N(Cc1ccccc1)C(C)=C(C(=O)OC)[C@H]2c1ccccc1 | 0.403 | 0.0779 | 0.366 | -0.368 | -0.478 | 0.0108 | -0.221 | -0.369 | 0.478 | -0.0321 | -0.111 | 0.256 (inactive) | 0.0597 | -0.158 | -0.109 | 0.0028 | 0.137 | 0.431 | 0.627 | 0.602 |
| O=C(NN=C1C[C@@H](O)[C@@H](O)[C@@H]2[C@@H]3C(=O)N(C4CCCCC4)C(=O)[C@@H]3CC[C@H]12)OCc1ccccc1 | -0.342 | -2.03 | 0.393 | -0.202 | 0.454 | -0.0051 | -0.542 | 0.0014 | 0.26 | 0.273 | 0.885 | -0.229 (inactive) | 0.273 | 0.179 | 0.0928 | 0.206 | 0.947 | -0.337 | 0.209 | -0.465 |
| C=CC[C@@H]1C=C[C@H](ON=C2[C@H]3CCn4c(=O)n(-c5ccccc5)c(=O)n4[C@H]3[C@H](O)[C@@H]3O[C@H]23)[C@@H](CO)O1 | -0.268 | -3.56 | 0.402 | 0.991 | -0.0461 | -0.147 | -0.0752 | -0.534 | 0.16 | 0.744 | 0.127 | -0.227 (inactive) | -0.172 | -0.101 | 0.256 | -0.143 | -0.208 | -0.862 | 0.564 | 0.535 |
| O=C1CCCC=C1C(CCc1ccccc1)OC(=O)c1ccc(Br)cc1 (stereo not given) | -2.1 | 1.15 | 0.572 | -1.11 | -0.622 | -0.124 | -0.147 | -0.348 | -0.108 | -0.334 | -0.457 | -0.727 (inactive) | -0.104 | -0.146 | -0.475 | 0.214 | -0.815 | -1.4 | 0.388 | -0.612 |
